Vc quorum ag – inducers of Vibrio cholerae quorum light production without autoinducers. AID 588436. activation, % at 18.7 µM. V. cholerae BH1578 lux reporter, luminescence, 6 h. 350,000 tested, 0.16% active; in the data active = activation mostly above about 9.7%, no sharp cut-off
RecA splice inh – Mtb RecA intein splicing inhibition; P9WHJ3; 290,000 tested, 0.75% active; inhibition, % (test concentration not listed); AID 2221; cell-free RecA intein splicing, fluorescence; in the data active = inhibition above about 30%;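 also: 0% = vehicle wells and 100% = reference inhibitor control wells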
Rv3671c inh – inhibitors of M. tuberculosis serine protease Rv3671c. inhibition, % at 5.96 µM. P9WHR9. AID 2606. 320,000 tested, 0.048% active; in the data active = inhibition above about 38%;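 also: extracellular domain of Rv3671c used as enzyme; 0% = enzyme with DMSO and 100% = no enzyme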
GDH-TPI inh – counter-screen for M. tuberculosis FBA inhibitors: GDH-TPI coupled enzymes | GDH-TPI coupled enzyme counterscreen, NADH absorbance | inhibition, % at 4.8 µM | 360,000 tested, 1.2% active; in the data active = inhibition above about 30%;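 also: 0% = DMSO wells and 100% = wells lacking the enzyme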
UGM FP inh – blocks M. tuberculosis UGM enzyme; inhibition, % at 10 µM; AID 504406; 320,000 tested, 0.06% active; P9WIQ1; purified UGM, fluorescence polarization probe displacement; in the data active = inhibition above about 10%, passing the limit was not always enough
FBA Mtb inh – inhibits M. tuberculosis FBA enzyme; purified M. tuberculosis FBA, fluorescence read-out; inhibition, % at 1 µM; 360,000 tested, 2.3% active; in the data active = inhibition above about 27%;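 also: 0% = vehicle and 100% = reference inhibitor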
Target sequence (P9WQA3 whole entry, looked up): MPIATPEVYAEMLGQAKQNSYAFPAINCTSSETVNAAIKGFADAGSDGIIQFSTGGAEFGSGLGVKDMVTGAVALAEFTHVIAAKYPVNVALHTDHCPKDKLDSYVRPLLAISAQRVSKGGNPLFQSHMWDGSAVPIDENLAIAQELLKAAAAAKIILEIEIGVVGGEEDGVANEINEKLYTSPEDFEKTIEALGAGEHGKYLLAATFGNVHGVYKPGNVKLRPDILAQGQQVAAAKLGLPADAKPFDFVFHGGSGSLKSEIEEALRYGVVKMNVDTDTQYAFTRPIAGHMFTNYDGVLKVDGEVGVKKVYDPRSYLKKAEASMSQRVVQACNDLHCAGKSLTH
An asterisk follows results filed as active. In the library only some 4.1% were active in any assay of this set; here they are far more common.

CCOc1cc(S(=O)(=O)N2CCN=C2Cc2ccccc2)ccc1F was read as Vc quorum ag 0, RecA splice inh -1, Rv3671c inh -6, GDH-TPI inh -2, UGM FP inh 1 and FBA Mtb inh 1.
`COc1ccccc1Oc1coc2cc(OCC(N)=O)ccc2c1=O` gave Vc quorum ag inactive, RecA splice inh 1, Rv3671c inh -3, GDH-TPI inh 3, UGM FP inh 3 and FBA Mtb inh 1.
O=C(O)COc1ccc2c(c1)O/C(=C\c1cccs1)C2=O was read as Vc quorum ag inactive, Rv3671c inh -8, GDH-TPI inh 42*, UGM FP inh 2 and FBA Mtb inh 5.
`CN(C)c1ccc(-c2cccc3nccn23)cc1` gave Vc quorum ag -1, GDH-TPI inh 20 and FBA Mtb inh active.
Screening CCOc1cc(C(c2c(C)[nH][nH]c2=O)c2c(C)[nH][nH]c2=O)ccc1OS(=O)(=O)c1ccccc1 returned Vc quorum ag 0, RecA splice inh 97*, Rv3671c inh 3, GDH-TPI inh -2, UGM FP inh 3 and FBA Mtb inh 1.
For O=C(CCNS(=O)(=O)c1ccccc1C(F)(F)F)NNC(=O)C1COc2ccccc2O1 (configuration not stated) the results were Vc quorum ag inactive, RecA splice inh 1, Rv3671c inh -1, GDH-TPI inh 6, UGM FP inh 1 and FBA Mtb inh -3.
For CO/N=C/C=C1/N(C)c2ccccc2C1(C)C the results were Vc quorum ag inactive, RecA splice inh -1, Rv3671c inh 3, GDH-TPI inh 60*, UGM FP inh 0 and FBA Mtb inh -2.
`c1ccc(C2[C@H]3CN(Cc4cccnc4)[C@H](c4ccccc4)C34CC2(c2cccnc2)C4)cc1` (some centres not stated) gave Vc quorum ag -2, RecA splice inh 37*, Rv3671c inh 4, GDH-TPI inh 4, UGM FP inh 1 and FBA Mtb inh 1.
Cc1ccc(C(=O)NNC(=O)c2ccc(NS(=O)(=O)c3cccs3)cc2)o1 was read as Vc quorum ag 5, Rv3671c inh 0, GDH-TPI inh 6, UGM FP inh 2 and FBA Mtb inh 3.
For O=C1N/C(=N\S(=O)(=O)Cc2ccccc2)S/C1=C/c1cccc([N+](=O)[O-])c1 the results were Vc quorum ag inactive, RecA splice inh 7, Rv3671c inh -36, GDH-TPI inh 49*, UGM FP inh 5 and FBA Mtb inh 3.
O=C(CN1C(=O)S/C(=C\c2ccccc2)C1=O)NNC(=O)c1ccccc1O was read as Vc quorum ag inactive, RecA splice inh -3, Rv3671c inh -5, GDH-TPI inh 31*, UGM FP inh 2 and FBA Mtb inh 1.
`Cc1c(/C=C(\CC(=O)O)c2nc3ccccc3s2)cc(C#N)n1C` gave Vc quorum ag 0, RecA splice inh -3, Rv3671c inh 7, GDH-TPI inh 43*, UGM FP inh -2 and FBA Mtb inh 10.
`O=C(O)CCNC(=O)/C(=C\C=C\c1ccccc1)NC(=O)c1ccccc1` gave Vc quorum ag 2, RecA splice inh 0, Rv3671c inh 11, GDH-TPI inh 53* and FBA Mtb inh 5.
`Sc1ccccc1N=Cc1cccs1` gave Vc quorum ag -6, GDH-TPI inh 10 and FBA Mtb inh 25.
CC(Oc1ccccc1)C(=O)N=C1SC2CS(=O)(=O)CC2N1c1ccccc1 (configuration not stated) was read as Vc quorum ag inactive, RecA splice inh 1, Rv3671c inh -5, GDH-TPI inh 16, UGM FP inh -1 and FBA Mtb inh 2.
Screening Cc1ccc(/C=N/Nc2ncnc3nc[nH]c23)cc1 returned Vc quorum ag 0, RecA splice inh -4, Rv3671c inh 5, GDH-TPI inh 64*, UGM FP inh -4 and FBA Mtb inh -5.
For CCC/C(=N\NC(=O)C1CCCC1)c1ccccc1 the results were Vc quorum ag 1, RecA splice inh 1, Rv3671c inh 0, GDH-TPI inh 2, UGM FP inh 0 and FBA Mtb inh 1.
Screening COc1ccc(S(=O)(=O)N(CC(=O)NCc2cccnc2)c2ccc(C)cc2)cc1OC returned Vc quorum ag 10, RecA splice inh -1, Rv3671c inh 1, GDH-TPI inh -10, UGM FP inh -3 and FBA Mtb inh -8.
For CCc1cc(C(=O)Cc2nc3ccccc3[nH]2)c(O)cc1O the results were Vc quorum ag inactive, RecA splice inh -1, Rv3671c inh 12, GDH-TPI inh 39*, UGM FP inh 2 and FBA Mtb inh 10.
`O=C(COc1ccc2oc(-c3ccco3)cc(=O)c2c1)N1CCCCC1` gave Vc quorum ag 0, RecA splice inh 0, Rv3671c inh 5, GDH-TPI inh 51*, UGM FP inh 1 and FBA Mtb inh 157*.
`COc1ccccc1-c1sc2cc3c(cc2c1C#Cc1ccccn1)OCO3` gave Vc quorum ag inactive, Rv3671c inh -15, GDH-TPI inh 16, UGM FP inh 3 and FBA Mtb inh 18.
`Cc1ccccc1NC(=S)NNC(=O)c1ccncc1` gave Vc quorum ag 0, RecA splice inh 2, Rv3671c inh 11, GDH-TPI inh 12, UGM FP inh 1 and FBA Mtb inh 1.
For COc1ccc(/C=C2\Oc3cc(OCC(=O)N4CC(O)C[C@H]4C(=O)O)ccc3C2=O)c(OC)c1OC (some centres not stated) the results were Vc quorum ag 0, RecA splice inh 2, Rv3671c inh -2, GDH-TPI inh 25, UGM FP inh 4 and FBA Mtb inh -1.
For CSc1nsc(SCC(=O)N2CCN(c3ccccc3)CC2)n1 the results were Vc quorum ag -2, RecA splice inh 4, Rv3671c inh 5, GDH-TPI inh -2, UGM FP inh 2 and FBA Mtb inh 135*.
Screening C=CCNc1sc(C(=O)C2CC2)c(N)c1C#N returned Vc quorum ag inactive, Rv3671c inh 6, GDH-TPI inh 40*, UGM FP inh -1 and FBA Mtb inh -2.
Screening CCc1nc2c(OCc3ccccc3C)cccn2c1N(C)C(=O)c1ccco1 returned Vc quorum ag -1, GDH-TPI inh 6 and FBA Mtb inh -2.
For COC(=O)C(C)Sc1ncnc2c1nnn2-c1ccc(F)cc1 (configuration not stated) the results were Vc quorum ag inactive, RecA splice inh 53*, Rv3671c inh 2, GDH-TPI inh -1, UGM FP inh -1 and FBA Mtb inh 0.
`Cc1ncc(CN2CCN(CCc3ccccc3)C(CCO)C2)s1` (configuration not stated) gave Vc quorum ag inactive, RecA splice inh 2, Rv3671c inh 2, GDH-TPI inh 8, UGM FP inh -2 and FBA Mtb inh 6.
For N#CCCC1(CCC#N)c2ccccc2C(=O)c2ccccc21 the results were FBA Mtb inh 1.
